Compounds with a hit are over-represented: about 11% of the library has one in this group of screens.
HP1b binding inh: HTS for Inhibitors of HP1-beta Chromodomain Interactions with Methylated Histone Tails | Chromobox protein homolog 1 (Homo sapiens), P83916 | AlphaScreen HP1-beta / biotin-H3K9me3 peptide binding | Potency, µM (top dose mostly 114 µM), for inactives: at the top dose activity change, negative = inhibition, actives largely listed as inhibitors | hit rate 0.56% among 390,000; further: potency means the concentration at half of the fitted maximal effect; nearly all actives have a fitted effect of over 70% in size
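HP1-beta protein (50 nM final) preincubated 30 min at room temperature with biotinylated H3(1-18)K9me3 peptide (50 nM) in PBS pH 7.4, 0.01% Tween-20, then compound added for 30 min. AlphaScreen streptavidin donor/nickel chelate acceptor beads (10 ug/mL final), 30 min dark, luminescence read.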
L3MBTL1 inh: qHTS Assay for the Inhibitors of L3MBTL1; Potency, µM (titrated, usually from 57.1 µM), for the others: top-dose activity, negative = inhibition, hits mostly inhibitors; hit rate 0.66% among 230,000; AlphaScreen L3MBTL1–H3K9me1 peptide binding; further: potency means the concentration at half of the fitted maximal effect; on the % scale 0 is the no-effect control and ±100 the full control effect; nearly all actives have a fitted effect of over 60% in size
Target sequence (Q9Y468 whole entry, looked up): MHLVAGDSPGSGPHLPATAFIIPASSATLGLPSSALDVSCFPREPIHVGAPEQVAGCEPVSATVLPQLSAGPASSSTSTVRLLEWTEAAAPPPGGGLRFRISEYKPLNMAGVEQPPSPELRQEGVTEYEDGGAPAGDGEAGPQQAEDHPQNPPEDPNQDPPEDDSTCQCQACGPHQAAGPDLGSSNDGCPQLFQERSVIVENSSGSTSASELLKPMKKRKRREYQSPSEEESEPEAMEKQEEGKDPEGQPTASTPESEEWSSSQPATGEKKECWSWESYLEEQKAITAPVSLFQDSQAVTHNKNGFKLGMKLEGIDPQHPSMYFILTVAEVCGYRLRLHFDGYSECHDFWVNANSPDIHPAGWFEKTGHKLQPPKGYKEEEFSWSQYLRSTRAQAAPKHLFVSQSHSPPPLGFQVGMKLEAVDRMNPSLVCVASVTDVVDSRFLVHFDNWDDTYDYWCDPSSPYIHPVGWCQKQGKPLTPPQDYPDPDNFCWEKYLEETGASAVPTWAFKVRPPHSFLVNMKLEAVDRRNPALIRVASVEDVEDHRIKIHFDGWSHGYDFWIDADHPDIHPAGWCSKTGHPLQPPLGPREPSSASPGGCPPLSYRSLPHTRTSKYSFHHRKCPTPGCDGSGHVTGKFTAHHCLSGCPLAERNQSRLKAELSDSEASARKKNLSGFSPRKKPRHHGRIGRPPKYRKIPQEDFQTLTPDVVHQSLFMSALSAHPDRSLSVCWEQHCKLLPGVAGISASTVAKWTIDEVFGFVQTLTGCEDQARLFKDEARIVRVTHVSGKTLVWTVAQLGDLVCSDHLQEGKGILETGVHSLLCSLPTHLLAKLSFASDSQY
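AlphaScreen proximity signal between nickel-chelate acceptor and streptavidin donor beads (final 10 ug/mL) reports binding of 50 nM L3MBTL1 to 75 nM biotin-H3 K9me1 peptide; complex incubated with compounds 30 min at room temperature; cefsulodin titration as control.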
JMJD2A Tudor: qHTS Assay for Inhibitors of JMJD2A-Tudor Domain | AlphaScreen JMJD2A-Tudor / H3K4me3 peptide binding | Potency, µM (series often up to 114 µM), inactives show top-dose activity change, negative = inhibition, usual class: inhibitors | hit rate 4.4% among 390,000 | AID 504339, 2011; further: potency means the concentration at half of the fitted maximal effect; on the % scale 0 is the no-effect control and ±100 the full control effect; nearly all actives have a fitted effect of over 50% in size
BAZ2B inh: qHTS Assay for Inhibitors of BAZ2B; Bromodomain adjacent to zinc finger domain protein 2B (Homo sapiens), Q9UIF8; Potency, µM (series often up to 114 µM), for inactives: at the highest dose activity change, negative = inhibition, usual class: inhibitors; hit rate 4.4% among 360,000; AlphaScreen BAZ2B-H3K14Ac peptide displacement; further: potency means the concentration at half of the fitted maximal effect; on the % scale 0 is the no-effect control and ±100 the full control effect; nearly all actives have a fitted effect of over 60% in size
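Inhibition is scored as reduced AlphaScreen emission. The BAZ2B/b-H3(5-23)K14Ac complex (50 nM each) in PBS pH 7.4, 0.01% Tween-20 meets compound (up to 110 uM) for 30 min at RT before bead addition.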
PI5P4K alpha inh: qHTS for Inhibitors of phosphatidylinositol 5-phosphate 4-kinase (PI5P4K). hit rate 1.2% among 330,000. max response, %. AID 652105, 2013. PI5P4Kalpha enzyme, ADP-Glo luminescence, 60 min; hits give low values; active means max response of -50% or lower; inconclusive means between -30% and -50%; inactive means -30% or higher; further: value at the top dose of about 77 µM; on the % scale 0 is the no-effect control and ±100 the full control effect
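ADP-Glo luminescence end-point read after a 60 min room-temperature kinase reaction of PI5P4Kalpha plus substrate, initiated with ATP at 5 microM final. Buffer: 0.038 M HEPES pH 7.4, EGTA, 0.1% CHAPS, 5% DMSO.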
G9a inh: qHTS Assay for Inhibitors of Histone Lysine Methyltransferase G9a; Histone-lysine N-methyltransferase EHMT2 (Homo sapiens), Q96KQ7; Potency, µM (doses to about 102 µM), for the others: at the highest dose activity, negative = inhibition, usual class: inhibitors; G9a H3K9 monomethylation, AlphaScreen, 2 h; AID 504332, 2011; hit rate 8.8% among 350,000; further: potency means the concentration at half of the fitted maximal effect; on the % scale 0 is the no-effect control and ±100 the full control effect; nearly all actives have a fitted effect of over 75% in size
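AlphaScreen detection with an anti-monomethyl H3K9 antibody quantified product after a 2 h room-temperature reaction containing 500 nM biotinylated H3K9 peptide, 20 µM SAM and 20 nM enzyme, which had been preincubated 15 min with compound.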
ADP-Glo interf: qHTS for Inhibitors of PI5P4K: ADP-Glo counter assay; shares compounds with PI5P4K alpha inh; ADP-Glo detection counter-screen, luciferase luminescence, no enzyme; Potency, µM (highest dose often 76.9 µM), without a hit: at the top dose activity change, negative = inhibition, most hits filed as inhibitors; 1,100 tested, under 10 active
Starred values were filed as active, the others as inactive; [ ] = dose if it differs, or a comment. Unless noted, the call rests on the fitted dose curve; in most records, active means well fitted curve in the direction sought with a large enough effect; inconclusive means small, poorly fitted or top-dose-only effect, or another doubt; inactive means no such curve, though single readings can be large; an effect the other way counts as inactive or inconclusive.

Screening O=C(NCC1CC1)c1ccc(Nc2nc3ccc(Br)cc3[nH]2)cc1 returned HP1b binding inh inconclusive, L3MBTL1 inh -9.2%, JMJD2A Tudor 20µM*, BAZ2B inh -32.4%, PI5P4K alpha inh -55.9*, G9a inh inconclusive and ADP-Glo interf 2.7%.
`N#Cc1ccccc1OCc1cn(CC(=O)c2ccc(O)cc2)nn1` gave HP1b binding inh 3.3%, JMJD2A Tudor 20µM*, PI5P4K alpha inh -58.1* and ADP-Glo interf -11.2%.
For O=C(C[C@@H]1CC[C@H](NS(=O)(=O)c2ccccc2F)[C@@H](CO)O1)NCCCN1CCOCC1 the results were PI5P4K alpha inh -0.8.
`COc1cccc(CN(Cc2ccco2)c2cnc(S(C)(=O)=O)nc2C(=O)Nc2cccc(Cl)c2C)c1` gave HP1b binding inh 18.6%, JMJD2A Tudor -31.8%, BAZ2B inh inconclusive and G9a inh inconclusive.
Cc1ccsc1CN(C)c1ncnc2ccc(-c3ccoc3)cc12 was read as ADP-Glo interf 2.4%.
O=C(Cc1ccc(Cl)cc1Cl)Nc1cccc(S(=O)(=O)Nc2ccccc2F)c1 was read as HP1b binding inh inconclusive, L3MBTL1 inh 9.0%, JMJD2A Tudor inconclusive, BAZ2B inh inconclusive, PI5P4K alpha inh -50.8*, G9a inh 1.58µM* and ADP-Glo interf -1.7%.
O=C(NCc1ccccc1Cl)C1CCN(C(=O)N2CCOc3ccccc32)CC1 was read as HP1b binding inh 16.9%, JMJD2A Tudor -6.6%, BAZ2B inh -3.1% and G9a inh -4.5%[59 µM].
`CCOC(=O)c1c(-c2ccccc2)csc1NC(=O)c1cc(-c2ccccc2OC)on1` gave HP1b binding inh -15.9%, JMJD2A Tudor 1.4% and PI5P4K alpha inh -9.2.
Cc1cc(C)cc(C(=O)n2nc(C)c(S(=O)(=O)N3CCCCCC3)c2C)c1 was read as HP1b binding inh 66.3%[57 µM], JMJD2A Tudor 32.6%, BAZ2B inh 8.0% and G9a inh 27.7%[59 µM].
Screening Nc1nc(Sc2ccc(C(F)(F)F)cn2)n[nH]1 returned HP1b binding inh 25.0%, L3MBTL1 inh 5.8%, JMJD2A Tudor -11.1%, BAZ2B inh 0.6%, PI5P4K alpha inh -1.1 and G9a inh inconclusive.
For COc1ccc(S(=O)(=O)N2CCN(S(=O)(=O)c3ccc(OC)cc3)CC2)cc1 the results were L3MBTL1 inh 0.0%, JMJD2A Tudor -16.4%, BAZ2B inh -3.3% and G9a inh 13.1%[12.7 µM].
COc1ccc2sc(-c3ccc(N(C)C)cc3)c(C#CCCO)c2c1 was read as HP1b binding inh -9.7%, L3MBTL1 inh -19.4%, JMJD2A Tudor -57.3%, BAZ2B inh inconclusive, PI5P4K alpha inh 75.7 and G9a inh -0.8%[0.501 µM].
`CC1CCCCC12NC(=O)N(CC(=O)Nc1sc3c(c1C(N)=O)CCC3)C2=O` (centres undefined) gave HP1b binding inh 15.2%, JMJD2A Tudor -25.7%, BAZ2B inh inconclusive, PI5P4K alpha inh -60.4*, G9a inh inconclusive and ADP-Glo interf 0.1%.
Screening COc1ccc(CCNC(=O)C2CC(c3cccc(F)c3)=NO2)cc1 (centres undefined) returned HP1b binding inh 67.3%, JMJD2A Tudor -20.4%, BAZ2B inh 3.1%, PI5P4K alpha inh inconclusive, G9a inh 7.9%[59 µM] and ADP-Glo interf -5.0%.

High-throughput results: PubChem BioAssay, National Center for Advancing Translational Sciences (NCATS)
